The supplement of paper PMC10849652
About 7,900 targets were measured; listed, in parts, are those with a hit and a random draw of the rest. About 0.6% of all pairs of compound and target were hits.

What was measured:
Assay in all cases: log2 fold change, soluble protein after heating vs DMSO (PISA); higher = thermal stabilisation; K562 cells, 10 uM, 30 min; active = over 0.2 and 3.5 SD of the protein, either way, in both replicates (recomputed)
[1] = compound: C1=CC=C(C=C1)[C@H](COC2=CC3=C(C=C2)NC(=O)N3)NC(=O)C4=CC=CN(C4=O)CC5=CC(=C(C=C5)F)F
In short: (§1)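 K562 cells at 2×10^6 cells/mL were treated with 10 μM compound for 30 min. Aliquots were heated for 3 min across 48°C-58°C, pooled, and extracted in PBS with 0.5% NP-40 at 4°C; soluble protein was the supernatant after 21,000xg for 90 min. Soluble protein was quantified by TMTpro 16plex LC-MS/MS with channel sums equalised, and reported as log2 fold change in thermal stability against DMSO controls, with values from duplicates.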

[2] = compound: CC1=C(SC2=C1C(=N[C@H](C3=NN=C(N32)C)CC(=O)N)C4=CC=C(C=C4)Cl)C
In short: as §1

[3] = compound: CC1=C2C(=CC=C1)N=C(N(C2=O)C3=CC=CC=C3C)CN4C=NC5=C(N=CN=C54)N
In short: as §1

[4] = compound: Cc1sc2c(c1C)C(c1ccc(Cl)cc1)=N[C@@H](CC(=O)OC(C)(C)C)c1nnc(C)n1-2
In short: as §1

[5] = compound: c1ccc([C@@H]2C[C@H]2NC2CCNCC2)cc1
In short: as §1

Measured: log2 fold change

VPS16 (UniProt Q9H269)
UniProt Q9H269, sequence (Q9H269 whole entry, looked up): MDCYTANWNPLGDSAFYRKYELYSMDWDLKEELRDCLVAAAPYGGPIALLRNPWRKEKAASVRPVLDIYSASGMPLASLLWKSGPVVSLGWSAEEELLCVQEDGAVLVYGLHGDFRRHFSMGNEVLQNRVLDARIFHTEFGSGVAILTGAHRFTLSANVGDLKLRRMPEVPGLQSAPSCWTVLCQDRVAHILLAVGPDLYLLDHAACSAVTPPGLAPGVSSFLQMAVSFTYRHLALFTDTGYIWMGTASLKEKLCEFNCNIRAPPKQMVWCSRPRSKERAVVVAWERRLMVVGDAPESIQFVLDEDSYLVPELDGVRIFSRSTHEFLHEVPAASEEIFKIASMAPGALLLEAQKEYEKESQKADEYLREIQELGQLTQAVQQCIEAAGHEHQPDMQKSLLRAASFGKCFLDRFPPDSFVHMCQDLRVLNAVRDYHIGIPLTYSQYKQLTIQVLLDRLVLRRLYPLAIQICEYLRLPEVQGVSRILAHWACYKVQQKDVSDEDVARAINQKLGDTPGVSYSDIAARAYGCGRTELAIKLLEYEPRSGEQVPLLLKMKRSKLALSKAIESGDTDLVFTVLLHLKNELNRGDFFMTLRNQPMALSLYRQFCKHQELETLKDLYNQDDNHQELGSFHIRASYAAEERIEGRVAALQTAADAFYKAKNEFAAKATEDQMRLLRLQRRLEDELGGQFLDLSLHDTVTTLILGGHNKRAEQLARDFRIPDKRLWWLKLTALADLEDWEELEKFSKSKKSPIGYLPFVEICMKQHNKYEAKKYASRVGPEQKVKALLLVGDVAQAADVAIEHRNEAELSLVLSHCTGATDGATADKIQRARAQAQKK
inactive: [1] -0.188 | [2] 0.048 | [3] 0.106 | [4] -0.021 | [5] -0.038

TRAPPC8 (UniProt Q9Y2L5)
inactive: [1] -0.01 | [2] 0.05 | [3] 0.046 | [4] 0.012 | [5] -0.018

TNFAIP8 isoform 4 (UniProt O95379)
UniProt O95379, sequence (O95379 whole entry, looked up): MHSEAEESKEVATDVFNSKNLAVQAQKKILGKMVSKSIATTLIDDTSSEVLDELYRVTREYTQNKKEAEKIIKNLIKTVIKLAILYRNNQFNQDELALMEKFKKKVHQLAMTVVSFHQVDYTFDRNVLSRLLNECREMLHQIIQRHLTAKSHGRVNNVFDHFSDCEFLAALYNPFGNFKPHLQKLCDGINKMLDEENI
inactive: [1] -0.021 | [2] 0.026 | [3] 0.02 | [4] -0.042 | [5] -0.011

TNPO3 (UniProt Q9Y5L0)
UniProt Q9Y5L0, sequence (Q9Y5L0 whole entry, looked up): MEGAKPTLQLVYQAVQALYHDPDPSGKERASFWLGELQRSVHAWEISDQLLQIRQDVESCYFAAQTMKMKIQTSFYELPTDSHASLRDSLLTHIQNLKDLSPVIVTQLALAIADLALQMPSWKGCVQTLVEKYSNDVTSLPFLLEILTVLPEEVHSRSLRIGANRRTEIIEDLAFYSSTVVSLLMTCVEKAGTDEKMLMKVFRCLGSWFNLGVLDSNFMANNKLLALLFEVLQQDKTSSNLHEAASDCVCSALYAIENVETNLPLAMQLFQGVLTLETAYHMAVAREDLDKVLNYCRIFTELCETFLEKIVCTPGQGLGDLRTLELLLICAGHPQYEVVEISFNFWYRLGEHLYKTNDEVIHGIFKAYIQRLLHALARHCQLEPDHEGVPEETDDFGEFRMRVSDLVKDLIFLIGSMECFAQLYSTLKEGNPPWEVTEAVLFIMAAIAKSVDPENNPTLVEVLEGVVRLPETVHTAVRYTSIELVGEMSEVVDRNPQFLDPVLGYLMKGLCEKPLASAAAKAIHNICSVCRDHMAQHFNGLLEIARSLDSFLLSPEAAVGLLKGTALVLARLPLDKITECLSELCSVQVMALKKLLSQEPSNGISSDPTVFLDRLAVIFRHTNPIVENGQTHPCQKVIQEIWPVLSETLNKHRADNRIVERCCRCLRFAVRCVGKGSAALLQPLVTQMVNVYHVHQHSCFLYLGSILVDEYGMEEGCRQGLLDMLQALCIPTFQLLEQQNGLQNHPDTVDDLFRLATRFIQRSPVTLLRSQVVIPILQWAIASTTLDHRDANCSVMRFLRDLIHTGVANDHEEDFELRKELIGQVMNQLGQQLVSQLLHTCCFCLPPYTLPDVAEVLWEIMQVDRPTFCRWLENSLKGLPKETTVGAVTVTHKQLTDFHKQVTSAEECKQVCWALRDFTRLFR
inactive: [1] -0.035 | [2] 0.063 | [3] 0.014 | [4] -0.022 | [5] -0.007

UTP14A (UniProt Q9BVJ6)
UniProt Q9BVJ6, sequence (Q9BVJ6 whole entry, looked up): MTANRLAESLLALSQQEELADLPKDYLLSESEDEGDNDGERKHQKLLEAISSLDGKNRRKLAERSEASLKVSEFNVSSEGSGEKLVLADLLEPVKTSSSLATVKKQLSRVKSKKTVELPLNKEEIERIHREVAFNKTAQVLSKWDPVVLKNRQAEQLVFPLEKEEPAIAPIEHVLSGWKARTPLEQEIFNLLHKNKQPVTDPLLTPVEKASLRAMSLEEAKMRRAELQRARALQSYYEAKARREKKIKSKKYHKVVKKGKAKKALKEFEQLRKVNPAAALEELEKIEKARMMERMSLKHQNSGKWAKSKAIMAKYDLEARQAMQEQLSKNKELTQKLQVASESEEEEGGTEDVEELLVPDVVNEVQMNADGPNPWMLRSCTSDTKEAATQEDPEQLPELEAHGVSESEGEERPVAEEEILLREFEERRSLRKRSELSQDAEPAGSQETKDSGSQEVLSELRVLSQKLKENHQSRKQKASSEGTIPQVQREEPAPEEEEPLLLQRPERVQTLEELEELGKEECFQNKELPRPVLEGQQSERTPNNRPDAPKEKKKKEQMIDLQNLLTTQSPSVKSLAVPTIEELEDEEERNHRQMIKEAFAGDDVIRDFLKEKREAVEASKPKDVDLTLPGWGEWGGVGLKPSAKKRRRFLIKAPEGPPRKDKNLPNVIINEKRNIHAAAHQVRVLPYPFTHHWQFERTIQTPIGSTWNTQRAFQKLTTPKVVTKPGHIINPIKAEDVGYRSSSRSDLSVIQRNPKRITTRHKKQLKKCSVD
inactive: [1] 0.039 | [2] -0.276 | [3] -0.154 | [4] 0.124 | [5] 0.029

USP9X (UniProt Q93008)
inactive: [1] -0.049 | [2] 0.028 | [3] 0.057 | [4] 0.012 | [5] -0.007

TMEM9B (UniProt Q9NQ34)
UniProt Q9NQ34, sequence (Q9NQ34 whole entry, looked up): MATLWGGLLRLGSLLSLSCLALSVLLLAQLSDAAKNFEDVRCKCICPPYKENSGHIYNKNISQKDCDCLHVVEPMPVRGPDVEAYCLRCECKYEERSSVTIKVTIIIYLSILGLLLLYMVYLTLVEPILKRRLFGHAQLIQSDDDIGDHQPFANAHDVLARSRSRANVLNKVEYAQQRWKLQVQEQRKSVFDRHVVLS
inactive: [1] 0.043 | [2] 0.074 | [3] 0.093 | [4] -0.041 | [5] -0.011

WDR7 (UniProt Q9Y4E6)
UniProt Q9Y4E6, sequence (Q9Y4E6 whole entry, looked up): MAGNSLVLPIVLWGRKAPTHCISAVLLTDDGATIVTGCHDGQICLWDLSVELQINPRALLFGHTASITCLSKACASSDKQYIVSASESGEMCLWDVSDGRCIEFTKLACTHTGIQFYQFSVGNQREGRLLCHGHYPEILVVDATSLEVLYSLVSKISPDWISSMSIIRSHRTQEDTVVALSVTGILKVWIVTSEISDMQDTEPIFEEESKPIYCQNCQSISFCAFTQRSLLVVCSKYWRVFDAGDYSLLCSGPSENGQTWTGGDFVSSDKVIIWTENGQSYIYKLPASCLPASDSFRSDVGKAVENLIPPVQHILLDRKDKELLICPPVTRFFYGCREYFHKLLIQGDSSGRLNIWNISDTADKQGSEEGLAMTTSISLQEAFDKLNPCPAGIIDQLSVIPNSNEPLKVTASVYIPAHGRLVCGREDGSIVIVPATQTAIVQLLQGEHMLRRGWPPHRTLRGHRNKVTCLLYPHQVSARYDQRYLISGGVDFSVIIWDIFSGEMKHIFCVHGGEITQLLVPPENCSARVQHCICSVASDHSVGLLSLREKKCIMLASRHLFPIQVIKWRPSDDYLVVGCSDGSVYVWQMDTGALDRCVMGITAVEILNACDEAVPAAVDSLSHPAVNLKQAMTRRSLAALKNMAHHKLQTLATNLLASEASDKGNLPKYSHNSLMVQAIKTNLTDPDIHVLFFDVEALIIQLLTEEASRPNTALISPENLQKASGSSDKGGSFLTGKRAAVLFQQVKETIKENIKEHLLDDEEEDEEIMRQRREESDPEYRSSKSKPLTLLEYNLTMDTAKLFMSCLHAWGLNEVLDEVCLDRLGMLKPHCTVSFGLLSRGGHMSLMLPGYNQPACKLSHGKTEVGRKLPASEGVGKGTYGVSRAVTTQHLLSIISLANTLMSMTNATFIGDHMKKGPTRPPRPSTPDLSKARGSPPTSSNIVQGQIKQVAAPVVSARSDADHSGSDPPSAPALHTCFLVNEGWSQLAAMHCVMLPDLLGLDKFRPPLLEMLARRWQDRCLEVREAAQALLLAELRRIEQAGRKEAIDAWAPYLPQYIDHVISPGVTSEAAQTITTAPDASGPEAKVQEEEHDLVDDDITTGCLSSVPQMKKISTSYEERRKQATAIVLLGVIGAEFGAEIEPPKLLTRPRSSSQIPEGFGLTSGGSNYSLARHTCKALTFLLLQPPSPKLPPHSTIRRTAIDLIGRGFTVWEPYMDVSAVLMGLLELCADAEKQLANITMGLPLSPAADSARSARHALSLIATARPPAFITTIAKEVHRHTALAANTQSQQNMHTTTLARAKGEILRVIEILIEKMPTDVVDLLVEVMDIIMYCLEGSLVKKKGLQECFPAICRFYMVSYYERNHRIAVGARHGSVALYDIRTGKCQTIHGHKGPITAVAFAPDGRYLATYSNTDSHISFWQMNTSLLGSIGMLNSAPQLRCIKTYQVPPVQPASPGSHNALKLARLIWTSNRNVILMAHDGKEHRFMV
inactive: [1] -0.037 | [2] 0.013 | [3] -0.068 | [4] -0.131 | [5] -0.093

TTC38 (UniProt Q5R3I4)
UniProt Q5R3I4, sequence (Q5R3I4 whole entry, looked up): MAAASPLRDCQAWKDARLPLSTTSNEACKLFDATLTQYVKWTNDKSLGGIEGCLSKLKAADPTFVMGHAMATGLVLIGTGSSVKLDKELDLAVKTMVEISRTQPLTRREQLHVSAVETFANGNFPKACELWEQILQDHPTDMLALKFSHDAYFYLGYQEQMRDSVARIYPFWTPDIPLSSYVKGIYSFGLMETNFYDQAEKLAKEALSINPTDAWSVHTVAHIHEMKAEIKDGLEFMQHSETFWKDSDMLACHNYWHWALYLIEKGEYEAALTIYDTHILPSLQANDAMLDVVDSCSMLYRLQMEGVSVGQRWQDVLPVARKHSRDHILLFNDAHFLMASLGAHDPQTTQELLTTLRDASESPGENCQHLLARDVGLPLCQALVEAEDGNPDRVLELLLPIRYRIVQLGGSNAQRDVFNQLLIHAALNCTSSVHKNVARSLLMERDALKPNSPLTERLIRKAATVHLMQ
inactive: [1] 0.046 | [2] 0.049 | [3] 0.032 | [4] -0.061 | [5] -0.016
